Data taken from PubChem BioAssay (NCATS).
Results filed as inconclusive are left out. Entries that show only a call come without a potency. Activity calls are given as the source filed them. The call rests on the fitted dose curve; in most records, active means well fitted inhibition curve with a large enough effect; inconclusive means small, poorly fitted or top-dose-only effect; inactive means flat fitted curve, though single readings scatter.

tested on: CP203; test: qHTS profiling for inhibitors of Plasmodium falciparum proliferation (AID 504749); further: nearly all actives have a fitted effect of over 60% in size; details: P. falciparum in erythrocytes, SYBR Green DNA, 72 h; series mostly up to 28.7 µM
Method in brief: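 Fluorescence of SYBR Green-bound parasite DNA, read at 485/535 nm, served as the growth measure. Infected erythrocytes were cultured with compound 72 h; artemisinin (0.29 uM) and DMSO wells defined the normalization range.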

Compound	Potency
Cn1nnc2c(C(N)=O)ncn2c1=O	inactive
CC(C)OC(=O)C(C(=O)OC(C)C)=C1SC=CS1	inactive
CC1=NN(c2ccccc2)C(=O)C1	inactive
COC(=O)Nc1nc2ccc(Sc3ccccc3)cc2[nH]1	inactive
CCc1c2c(nc3ccc(OC(=O)N4CCC(N5CCCCC5)CC4)cc13)-c1cc3c(c(=O)n1C2)COC(=O)[C@]3(O)CC	inactive
Cc1noc(NS(=O)(=O)c2ccc(N)cc2)c1C	inactive
CN1CCN(c2c(F)cc3c(=O)c(C(=O)O)cn4c3c2OCN4C)CC1	inactive
S=P(N1CC1)(N1CC1)N1CC1	inactive
CC[C@H](NC(C)C)[C@H](O)c1ccc(O)c2[nH]c(=O)ccc12	inactive
CC[C@H](C)C(=O)O[C@H]1C[C@@H](C)C=C2C=C[C@H](C)[C@H](CC[C@@H]3C[C@@H](O)CC(=O)O3)[C@H]21	inactive
CC(C)(Sc1cc(C(C)(C)C)c(O)c(C(C)(C)C)c1)Sc1cc(C(C)(C)C)c(O)c(C(C)(C)C)c1	inactive
Cc1ncc([N+](=O)[O-])n1CCO	inactive
CCCc1cc(C(N)=S)ccn1	inactive
CCCN[C@H]1CCc2nc(N)sc2C1	inactive
CC(C)(C#N)c1cc(Cn2cncn2)cc(C(C)(C)C#N)c1	inactive
COc1c(N2CCNC(C)C2)c(F)cc2c(=O)c(C(=O)O)cn(C3CC3)c12 (centres undefined)	inactive
O=C(O)c1cc(=O)[nH]c(=O)[nH]1	inactive
CNS(=O)(=O)Cc1ccc2[nH]cc(CCN(C)C)c2c1	inactive
CCC(C)(C)c1ccc(CC(C)CN2C[C@@H](C)O[C@@H](C)C2)cc1 (some centres undefined)	inactive
